Test results published in PubChem BioAssay (NCATS).
Results filed as inconclusive are left out. Calls of active or inactive are those of the source. Calls come from the whole dose curve; as a rule, active = well fitted curve in the direction sought with a large enough effect; inconclusive = small, poorly fitted or top-dose-only effect, or another doubt; inactive = no such curve, though single readings can be large; an effect the other way counts as inactive or inconclusive.

Columns and labels:
[1] = qHTS of pediatric cancer cell lines to identify multiple opportunities for drug repurposing: Primary screen for MG 63 (6-TG R) cells (AID 1347105); note: nearly all actives have a fitted effect of over 50% in size; note: potency is the fitted concentration of half-maximal effect; for activity change, negative = cytotoxic: % is set by controls: 0 for no effect and ±100 for the full control effect
Procedure, shortened: (§1)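 Cells plated at 500-1,000/well in growth medium, compounds added after 5 h. MIPE tested at 11 points (from 0.78 nM), NPC at 8 points (from 0.59 nM). CellTiter-Glo luminescence after 48 h; concentration-response curves from primary screen.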

[2] = qHTS of pediatric cancer cell lines to identify multiple opportunities for drug repurposing: Primary screen for control Hh wild type fibroblast cells (AID 1347106); note: nearly all actives have a fitted effect of over 55% in size; note: potency is the fitted concentration of half-maximal effect;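 for activity change, negative = cytotoxic: series mostly up to about 46 µM; % is set by controls: 0 for no effect and ±100 for the full control effect; a drop in luminescence marks cytotoxicity and a rise apparent proliferation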
Procedure, shortened: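 Viability after 48 h compound treatment at 37C, 500-1,000 cells/well, read as ATP luminescence with CellTiter-Glo. Primary screens used 11-point (MIPE, 0.78 nM-46 µM) or 8-point (NPC, 0.59 nM-46 µM) final concentrations; follow-up screens used 11-point dilutions.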

[3] = qHTS of pediatric cancer cell lines to identify multiple opportunities for drug repurposing: Primary screen for Rh30 cells (AID 1347107); note: series mostly up to about 46 µM; % is set by controls: 0 for no effect and ±100 for the full control effect; nearly all actives have a fitted effect of over 75% in size
Procedure, shortened: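 Cells (500-1,000/well) rested 5 h, then received compounds for 48 h; metabolically active cells were measured by CellTiter-Glo luminescence. Final concentrations spanned up to 46 µM (MIPE, 11-point) or 0.59 nM-46 µM (NPC, 8-point) in primary screens, 11-point in follow-ups.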

[4] = qHTS of pediatric cancer cell lines to identify multiple opportunities for drug repurposing: Primary screen for Rh41 cells (AID 1347108);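 note: series mostly up to about 46 µM; luminescence drop marks cytotoxic hits; nearly all actives have a fitted effect of over 70% in size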
Procedure, shortened: as §1

NCCc1ccn[nH]1
inactive: Potency [1] | Potency [2] | Potency [3] | Potency [4]

Cc1cccn2c(=O)c(-c3nnn[nH]3)cnc12
inactive: Potency [1] | Potency [2] | Potency [3] | Potency [4]

O=c1ccc2ccccc2o1
inactive: Potency [1] | Potency [2] | Potency [3] | Potency [4]

CCN1CCCC1=O
inactive: Potency [1] | Potency [2] | Potency [3] | Potency [4]

COc1ccc(/C=C/C(=O)c2ccc(OC)cc2OC)cc1
inactive: Potency [1] | Potency [2]

CCOc1ccc(Cc2nccc3cc(OCC)c(OCC)cc23)cc1OCC
inactive: Potency [1] | Potency [2] | Potency [3]

OC[C@H]1O[C@H](O[C@]2(CCl)O[C@H](CCl)[C@@H](O)[C@@H]2O)[C@H](O)[C@@H](O)[C@H]1Cl
inactive: Potency [1] | Potency [2] | Potency [3] | Potency [4]

CCN(CCCc1ccccc1)CCCc1ccccc1
inactive: Potency [1] | Potency [2] | Potency [3] | Potency [4]

CN1[C@@H]2CC[C@H]1CC(OC(=O)c1c[nH]c3ccccc13)C2 (some centres not stated)
inactive: Potency [1] | Potency [2] | Potency [3] | Potency [4]

CCN(CC)CCOC(=O)C(c1ccccc1)C1CCCCC1 (configuration not stated)
inactive: Potency [1] | Potency [2] | Potency [3]

OC(CCN1CCCCC1)(c1ccccc1)c1ccccc1
inactive: Potency [1] | Potency [2] | Potency [3] | Potency [4]

C/C=C/c1ccc(OC)cc1
inactive: Potency [1] | Potency [2] | Potency [3] | Potency [4]

COc1cc(C(=S)N2CCOCC2)cc(OC)c1OC
inactive: Potency [1] | Potency [2] | Potency [3] | Potency [4]

C=C(CC)C(=O)c1ccc(OCC(=O)O)c(Cl)c1Cl
active: Potency [1] 21.1 µM
inactive: Potency [2] | Potency [3]

CC(C)=CCC1C(=O)N(c2ccccc2)N(c2ccccc2)C1=O
inactive: Potency [1] | Potency [2] | Potency [3] | Potency [4]

COc1ccc(CN2CCN(C(c3ccc(F)cc3)c3ccc(F)cc3)CC2)c(OC)c1OC
inactive: Potency [1] | Potency [2] | Potency [3]

CC(C)(C)CC(C)(C)c1ccc(O)c(Cc2ccc(Cl)cc2Cl)c1
active: Potency [1] 26.6 µM
inactive: Potency [2]

Oc1c(I)cc(Cl)c2cccnc12
active: Potency [1] 21.1 µM
inactive: Potency [2] | Potency [3]

Oc1ccc(Cl)c2cccnc12
active: Potency [2] 16.8 µM
inactive: Potency [1] | Potency [3]

CN(C)CCCOc1nn(Cc2ccccc2)c2ccccc12
inactive: Potency [1] | Potency [2] | Potency [3] | Potency [4]

O=C(O)CCCCC(=O)O
inactive: Potency [1] | Potency [2] | Potency [3] | Potency [4]

Oc1cc(O)c2c(c1)O[C@H](c1ccc(O)c(O)c1)[C@H](O)C2
inactive: Potency [1] | Potency [2] | Potency [3] | Potency [4]

COc1cccc(OC)c1C(=O)N[C@@H]1C(=O)N2[C@@H]1SC(C)(C)[C@@H]2C(=O)O
inactive: Potency [1] | Potency [2] | Potency [3] | Potency [4]

CC(C)n1nc(-c2cc3cc(O)ccc3[nH]2)c2c(N)ncnc21
active: Potency [1] 1.68 µM

O=C(N/N=C/c1ccccc1O)c1ccncc1
active: Potency [1] 6.68 µM

O=c1[nH]c(=O)n([C@H]2C[C@H](O)[C@@H](CO)O2)cc1C(F)(F)F
inactive: Potency [1]

c1ccc(-c2ccc(C(c3ccccc3)n3ccnc3)cc2)cc1 (configuration not stated)
inactive: Potency [1] | Potency [2] | Potency [3]

O=C(OCC(O)CO)c1ccccc1Nc1ccnc2cc(Cl)ccc12 (configuration not stated)
inactive: Potency [1] | Potency [2] | Potency [3]

Nc1ccc(/C=C/c2ccc(N)cc2S(=O)(=O)O)c(S(=O)(=O)O)c1
inactive: activity change, negative = cytotoxic [1] 9.42% [at 0.597 µM] | activity change, negative = cytotoxic [2] -3.6% [at 0.597 µM] | activity change, negative = cytotoxic [3] 24.6% [at 0.597 µM] | activity change, negative = cytotoxic [4] 37.3% [at 0.597 µM]

C[C@H](O)C(=O)Nc1c(I)c(C(=O)NC(CO)CO)c(I)c(C(=O)NC(CO)CO)c1I
inactive: Potency [1] | Potency [2] | Potency [3] | Potency [4]

CCN1CCC[C@H]1CNC(=O)c1c(OC)ccc(Br)c1OC
inactive: Potency [1] | Potency [2] | Potency [3] | Potency [4]

CCN(CC)CCNC(=O)COc1ccc(Cl)cc1
inactive: Potency [1] | Potency [2] | Potency [3] | Potency [4]

COc1cccc(CCc2ccccc2OCC(CN(C)C)OC(=O)CCC(=O)O)c1 (configuration not stated)
inactive: Potency [1] | Potency [2] | Potency [3] | Potency [4]

O=C(OCCOCCO)c1ccccc1Nc1cccc(C(F)(F)F)c1
inactive: Potency [1] | Potency [2] | Potency [3] | Potency [4]

Cc1cc(N)c2cc(NC(=O)Nc3ccc4nc(C)cc(N)c4c3)ccc2n1
inactive: Potency [1] | Potency [2] | Potency [3] | Potency [4]

CCn1cc(C(=O)O)c(=O)c2cnc(N3CCCC3)nc21
inactive: activity change, negative = cytotoxic [1] -14.9% [at 9.22 µM] | activity change, negative = cytotoxic [2] 4.15% [at 9.22 µM] | activity change, negative = cytotoxic [3] 8.92% [at 9.22 µM] | activity change, negative = cytotoxic [4] 12.6% [at 9.22 µM]

COc1ccc(CCN2CCC(Nc3nc4ccccc4n3Cc3ccc(F)cc3)CC2)cc1
active: Potency [1] 16.8 µM

CCOC(=O)[C@H](CCc1ccccc1)N[C@@H](C)C(=O)N1Cc2ccccc2C[C@H]1C(=O)O
inactive: Potency [1] | Potency [2] | Potency [3]

Cc1ccc(Nc2c(F)cccc2Cl)c(CC(=O)O)c1
inactive: Potency [1] | Potency [2] | Potency [3] | Potency [4]

CCN(CC)C(=O)/C(C#N)=C/c1cc(O)c(O)c([N+](=O)[O-])c1
inactive: Potency [1] | Potency [2] | Potency [3] | Potency [4]

CC(C)COC(=O)c1ccc(N)cc1
inactive: Potency [1] | Potency [2] | Potency [3] | Potency [4]

Clc1ccc2c(c1)CCc1cccnc1C2=C1CCNCC1
inactive: Potency [1] | Potency [2] | Potency [3] | Potency [4]

C[C@]12CC[C@@H]3c4ccc(O)cc4CC[C@H]3[C@@H]1C[C@@H](O)[C@@H]2O
inactive: Potency [1] | Potency [2] | Potency [3] | Potency [4]

CNC(=O)CN(CCN(CCN(CC(=O)[O-])CC(=O)NC)CC(=O)[O-])CC(=O)[O-].O.[Gd+3]
inactive: Potency [1] | Potency [2] | Potency [3] | Potency [4]

Cc1c(F)c(N2CCNC(C)C2)cc2c1c(=O)c(C(=O)O)cn2C1CC1 (configuration not stated)
inactive: Potency [1] | Potency [2] | Potency [3] | Potency [4]

COC(=O)CCc1ccc(OCC(O)CNC(C)C)cc1 (configuration not stated)
inactive: Potency [1] | Potency [2] | Potency [3] | Potency [4]

CC(=O)Oc1ccc(C(=C2CCCCC2)c2ccc(OC(C)=O)cc2)cc1
inactive: Potency [1] | Potency [2] | Potency [3] | Potency [4]

Cc1onc(-c2c(Cl)cccc2Cl)c1C(=O)N[C@@H]1C(=O)N2[C@@H]1SC(C)(C)[C@@H]2C(=O)O
inactive: Potency [1] | Potency [2] | Potency [3] | Potency [4]

c1ccc(OCc2ccc(CCCN3CCOCC3)cc2)cc1
inactive: Potency [1] | Potency [2] | Potency [3] | Potency [4]

CC1(C)O[C@@H]2[C@@H](CO[C@@]3(COS(N)(=O)=O)OC(C)(C)O[C@@H]23)O1
inactive: Potency [1] | Potency [2] | Potency [3] | Potency [4]

CC(C)(Oc1ccc(Cl)cc1)C(=O)O
inactive: Potency [1] | Potency [2] | Potency [3] | Potency [4]

OC[C@@H](O)[C@@H](O[C@@H]1O[C@H](CO)[C@H](O)[C@H](O)[C@H]1O)[C@H](O)[C@@H](O)CO
inactive: Potency [1] | Potency [2] | Potency [3] | Potency [4]

CC(=O)c1ccc2c(c1)N(CCCN1CCC(CCO)CC1)c1ccccc1S2
inactive: Potency [1] | Potency [2] | Potency [3] | Potency [4]

OCc1ccccc1O
inactive: Potency [1] | Potency [2] | Potency [3] | Potency [4]

O=S1(=O)c2cccc3cccc(c23)N1CCCN1CCN(c2ccc(F)cc2)CC1
inactive: Potency [1] | Potency [2] | Potency [3] | Potency [4]

CC(Cc1ccccc1)(NC(=O)CN)c1ccccc1 (configuration not stated)
inactive: Potency [1] | Potency [2] | Potency [3] | Potency [4]

NCCCC[C@H](N[C@@H](CCc1ccccc1)C(=O)O)C(=O)N1CCC[C@H]1C(=O)O
inactive: Potency [1] | Potency [2] | Potency [3] | Potency [4]

O=C(Nc1ccc(Cl)c(Cl)c1)C1CC1
inactive: Potency [1] | Potency [2] | Potency [3] | Potency [4]

CCC(=O)c1c(O)cc(O)cc1O
inactive: Potency [1] | Potency [2] | Potency [3] | Potency [4]

O=C1c2ccccc2C(=O)C1c1ccccc1
inactive: Potency [1] | Potency [2] | Potency [3] | Potency [4]

CCCCC1=NC2(CCCC2)C(=O)N1Cc1ccc(-c2ccccc2-c2nn[nH]n2)cc1
inactive: Potency [1] | Potency [2] | Potency [3] | Potency [4]

CNCC[C@@H](Oc1ccccc1C)c1ccccc1
inactive: Potency [1] | Potency [2] | Potency [3] | Potency [4]

COc1cc(OC)cc(OC)c1
inactive: Potency [1] | Potency [2] | Potency [3] | Potency [4]

NCCC(O)(P(=O)(O)O)P(=O)(O)O
inactive: Potency [1] | Potency [2] | Potency [3] | Potency [4]

CN1CCC(=C2c3ccccc3Sc3ccccc32)CC1
inactive: Potency [1] | Potency [2] | Potency [3] | Potency [4]

Cc1nc2n(c(=O)c1CCN1CCC(c3noc4cc(F)ccc34)CC1)CCC[C@H]2O
inactive: Potency [1] | Potency [2] | Potency [3] | Potency [4]

CCCCCCc1ccc(O)cc1O
inactive: Potency [1] | Potency [2] | Potency [3] | Potency [4]

CC(=O)OCC(=O)NCCCOc1cccc(CN2CCCCC2)c1
inactive: Potency [1] | Potency [2] | Potency [3] | Potency [4]

C[C@H](CCC(=O)O)[C@H]1CC[C@H]2[C@@H]3C(=O)C[C@@H]4CC(=O)CC[C@]4(C)[C@H]3CC(=O)[C@]12C
inactive: Potency [1] | Potency [2] | Potency [3] | Potency [4]

COc1c2occc2c(OC)c2c(=O)cc(C)oc12
inactive: Potency [1] | Potency [2] | Potency [3] | Potency [4]

COc1cc2c(cc1OC)[C@@H]1CC(=O)[C@@H](CC(C)C)CN1CC2
inactive: Potency [1] | Potency [2] | Potency [3] | Potency [4]

CCCCCCCCCCCCCCCCCC(=O)OCC(O)CO (configuration not stated)
inactive: Potency [1] | Potency [2] | Potency [3] | Potency [4]

CCN(CC)C(=O)N1CCN(C)CC1
inactive: Potency [1] | Potency [2] | Potency [3] | Potency [4]

CN(C)CCOc1ccccc1Cc1ccccc1
inactive: Potency [1] | Potency [2] | Potency [3] | Potency [4]

CCOC(=O)COc1ccc2c(C)c(CCN(CC)CC)c(=O)oc2c1Cl
inactive: Potency [1] | Potency [2] | Potency [3] | Potency [4]

Cc1cc(=O)n(-c2ccccc2)n1C
inactive: Potency [1] | Potency [2] | Potency [3] | Potency [4]

COc1cc2c(cc1OC)C(=O)C(CC1CCN(Cc3ccccc3)CC1)C2 (configuration not stated)
inactive: Potency [1] | Potency [3] | Potency [4]
